Here are results for two compounds from PubChem BioAssay (EPA / NIEHS).

Records with an inconclusive call do not appear. The source made the active and inactive calls. Rule for the calls: active = hit-call score of the fitted dose curve at least 0.9, where 1 is the maximum; inconclusive = response in the unintended direction; inactive = score below 0.9.

The test concerns the target rat Histamine Receptor (H3), Hrh3 (gene 85268) (UniProt Q9QYN8). Nature of the test: NVS_GPCR_rH3: NovaScreen (NVS) G Protein-Coupled Receptor Assay for rat Histamine Receptor (H3) (AID 2283303). The essentials: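 Rat forebrain membranes incubated 1 h with compound; radioligand displacement measured by filter-based scintillation counting. Single-concentration duplicates at 25 µM, then concentration-response up to 50 µM, relative to DMSO.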

Chain of rat Histamine Receptor (H3), Hrh3 (gene 85268) (Q9QYN8 whole entry, looked up): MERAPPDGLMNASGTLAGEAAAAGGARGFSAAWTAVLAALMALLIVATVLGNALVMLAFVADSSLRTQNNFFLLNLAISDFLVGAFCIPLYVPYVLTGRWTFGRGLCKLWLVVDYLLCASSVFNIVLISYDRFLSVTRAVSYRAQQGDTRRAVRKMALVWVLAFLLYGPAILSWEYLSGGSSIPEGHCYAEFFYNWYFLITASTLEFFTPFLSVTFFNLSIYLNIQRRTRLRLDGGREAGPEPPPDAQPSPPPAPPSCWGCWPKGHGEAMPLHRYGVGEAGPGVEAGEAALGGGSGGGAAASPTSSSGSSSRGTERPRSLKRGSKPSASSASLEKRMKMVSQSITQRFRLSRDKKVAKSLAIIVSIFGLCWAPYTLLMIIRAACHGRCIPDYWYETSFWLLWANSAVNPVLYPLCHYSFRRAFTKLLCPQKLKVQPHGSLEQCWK

Usually AC50 stands for the concentration at which the activity in the assay is half-maximal. For the compound `CN(C)CCCN(C)CCCN(C)C`, the AC50 was 25 µM (active).

With `O=C(N[C@@H](c1ccccc1)[C@@H]1CCCCN1)c1cccc(C(F)(F)F)c1Cl`, the outcome was inactive.
